Records with an inconclusive call do not appear. Values without a mark were called inactive. Active and inactive are the calls of the source. Calls come from the whole dose curve; as a rule, active = well fitted cell-killing curve with a large enough effect; inconclusive = small, poorly fitted or top-dose-only effect, or effect the other way; inactive = flat fitted curve, though single readings scatter.
% is set by controls: 0 for no effect and ±100 for the full control effect; potency is the fitted concentration of half-maximal effect.

The test has as its system OV90. In words: Primary qHTS to identify gynecologic anti-cancer compounds using libraries of approved drugs and bioactive compounds (AID 1345084). Note: nearly all actives have a fitted effect of over 55% in size. The settings on record: Gynecologic cancer cell panel viability, ATPlite luminescence, 48 h; series mostly up to 57.5 µM; activity change, negative = cytotoxicity: at the top concentration. The procedure, abridged:
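In this quantitative HTS, cell killing is estimated from loss of ATP-dependent luciferase light. Cells see five compound concentrations over a 48 h exposure.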
For `Nc1nccn2c(C3CCC(C(=O)O)CC3)nc(-c3cc4cccc(Cl)c4[nH]3)c12` (centres undefined), the Potency was 10 µM (active). In the case of `C=CC(=O)Nc1cccc(Nc2nc(Nc3ccc(N4CCN(C(C)=O)CC4)cc3OC)ncc2C(F)(F)F)c1`, the Potency was 15.8 µM (active). Still for that read-out and setting: then `CNC(=O)c1cccc(-c2ccc3c(N4CCOC[C@@H]4C)nc(N4CCOC[C@@H]4C)nc3n2)c1`, with 1.26 µM (active); and `O=C(CSc1nc2c(c(=O)n1-c1ccccc1)SCC2)Nc1ccc(-c2ccccc2)cn1`, with 1.26 µM (active). Turning to `Cc1cc(C)c(Nc2ccnc(Nc3ccc(C#N)cc3)n2)c(C)c1`, the Potency is 10 µM (active). Regarding `CCc1cnn2c(NCc3ccc[n+]([O-])c3)cc(N3CCCCC3CCO)nc12` (centres undefined), the “activity change, negative = cytotoxicity” value is -43.8%.

Consider `C[C@H]1[C@H](O)O[C@@H]2O[C@@]3(C)CC[C@H]4[C@H](C)CC[C@@H]1[C@@]24OO3`, for which the “activity change, negative = cytotoxicity” value was 0.406%. As to `NC(=O)Nc1cc(-c2cccc(F)c2)sc1C(=O)NC1CCCNC1` (centres undefined), the Potency is 5.62 µM (active).

Turning to `CC1(C)CC(=O)C2=C(C1)NC(=S)NC2c1cccc(O)c1` (centres undefined), the “activity change, negative = cytotoxicity” value was -10.6%.

For `CCNC(=O)Nc1ccc(-c2nc3c(c(N4CCOC[C@@H]4C)n2)CCN(c2ncccn2)C3)cc1`, the Potency is 1.26 µM (active). On to `CCOC(=O)Nc1cc(-c2ccc(C)c(NS(C)(=O)=O)c2)nn2c(C)nnc12`, for which the Potency was 12.6 µM (active). Same read-out and setting: then `Cn1c(=O)n(-c2ccc(C(C)(C)C#N)cc2)c2c3cc(C#Cc4cccnc4)ccc3ncc21`, with 0.224 µM (active). With `CC(=O)NC1=NN(C(C)=O)C(C)(c2ccccc2)S1` (centres undefined), the “activity change, negative = cytotoxicity” value was 1.11%. On the same count and under the same terms, then `CCOc1cc2ncc(C#N)c(Nc3ccc(F)c(Cl)c3)c2cc1NC(=O)/C=C/CN(C)C`, with -32.5%.

These data come from PubChem BioAssay (NCATS).
